Assay results: PubChem BioAssay (NCATS)
Several values for one entry are separate records, joined by “and”; a condition that tells them apart may be missing. Equal entries are not always repeated. Inconclusive results are not listed. Activity calls are given as the source filed them. Unless noted, calls follow the shape of the dose curve; as a rule, active = well fitted curve in the direction sought with a large enough effect; inconclusive = small, poorly fitted or top-dose-only effect, or another doubt; inactive = no such curve, though single readings can be large; an effect the other way counts as inactive or inconclusive.

Assays:
[1] = Cell Viability - BJ (AID 421; calls by dose curve;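 also: potency is read from the fitted curve at half-maximal effect; cells exposed to compound for 40 hours at 37 °C before readout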); conditions: BJ fibroblast viability, qHTS
How it was run: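 Cytotoxicity in human BJ foreskin fibroblasts is scored as loss of cellular ATP after a 40-hour exposure, measured by luciferase luminescence. Controls are DMSO and 100 uM tamoxifen.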

[2] = Cell Viability - Jurkat (AID 426;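 active = dose-dependent loss of cell ATP signal giving a full or clear fitted curve, ranked by lower potency value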; also: potency is read from the fitted curve at half-maximal effect); conditions: qHTS
How it was run: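 Jurkat (Clone E6-1) cells, 5000/well in complete medium, exposed to compounds for 40 hr at 37C; intracellular ATP measured by CellTiter-Glo luminescence after 20 min at room temperature. AC50 from Hill fits.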

[3] = Cell Viability - Hek293 (AID 427;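 active = compounds whose dose-response curve shows a full or clear partial loss of cell viability, called from curve shape rather than a numeric limit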;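 also: potency is read from the fitted curve at half-maximal effect; cells exposed to compound for 40 hours at 37 °C before reading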); conditions: qHTS
How it was run: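 qHTS, human embryonic kidney (adenovirus-transformed) cells; 40 hr cpd, 37 °C; CellTiter-Glo ATP luminescence. Norm: DMSO = 0, 100 uM tamoxifen = 100% inhibition. Hill-fit AC50.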

[4] = Cell Viability - HepG2 (AID 433; calls by dose curve;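 also: potency is read from the fitted curve at half-maximal effect; potency for ATP loss meaning cytotoxicity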); conditions: qHTS
How it was run: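 In this qHTS format, a 40 h, 37 °C compound incubation of HepG2 cells in complete medium precedes a 20 min CellTiter-Glo step at room temperature. Tamoxifen and doxorubicin serve as positive controls; Hill-equation fits yield AC50.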

[5] = Cell Viability - MRC5 (AID 434; calls by dose curve;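 also: potency is read from the fitted curve at half-maximal effect; potency reflects cytotoxicity seen as loss of intracellular ATP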); conditions: MRC5 lung fibroblast viability, qHTS
How it was run: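 MRC5 normal human lung fibroblasts, 1500 cells/well, exposed to compound for 40 hr at 37 C. Cellular ATP was read by CellTiter-Glo luminescence; data normalized to DMSO and 100 uM tamoxifen, with AC50 from Hill fits.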

[6] = Cell Viability - Mesenchymal (AID 546); conditions: mesenchymal cells viability, qHTS; series mostly up to 91.7 µM;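 also: cells exposed to compound for 40 hours before reading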
How it was run: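 Human kidney mesenchymal cells from normal renal glomeruli, 1000 cells/well, rested 5 hr at 37 °C, then treated 40 hr at 37 °C in complete medium. Cellular ATP read by CellTiter-Glo luminescence; AC50 from Hill-equation fits.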

[7] = Cellular Toxicity (caspase-3) HepG2 (AID 654); conditions: HepG2 caspase-3 activation, luminescence, 0% = DMSO only, 100% = tamoxifen; series mostly up to 92.2 µM;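 also: cells exposed to compound for 16 hours before reading; 0% = DMSO alone and 100% = caspase signal from 100 µM tamoxifen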
How it was run: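 HepG2 cells (1500/well) were treated 16 h at 37 °C in complete medium, then caspase 3/7 activity was read by Caspase-Glo luminescence. Data were normalized to DMSO and 100 uM tamoxifen; AC50 came from Hill-equation fits of qHTS concentration-response.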

[8] = Cellular Toxicity (caspase-3) HUV-EC-C (AID 656); conditions: HUV-EC-C cells, caspase-3 activation (apoptosis), vehicle = 0, 100 µM tamoxifen = 100%; series mostly up to 92.2 µM
How it was run: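 Concentration-dependent caspase 3/7 induction was assessed in HUV-EC-C cells exposed for 16 hours. Data scaled between DMSO and tamoxifen (100 uM) controls.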

[9] = Cellular Toxicity (caspase-3) BJ (AID 658); conditions: BJ fibroblasts, luminescence, normalized: DMSO 0%, staurosporine 100%; series mostly up to 91.7 µM
How it was run: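 BJ human foreskin fibroblasts, 1000 cells/well, treated 16 hours at 37 °C in complete medium; caspase 3/7 activity by Caspase-Glo luminescence after 1 hr at room temperature. Normalized to DMSO and 10 uM staurosporine; AC50 from Hill fits.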

[10] = Cellular Toxicity (caspase-3) MRC-5 (AID 659); conditions: MRC-5 cells, luminescence, normalized: DMSO 0%, 10 µM staurosporine 100%; series mostly up to 91.7 µM
How it was run: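 MRC-5 human normal lung fibroblasts, 1500 cells/well, treated 16 h at 37 °C in complete medium. Caspase 3/7 measured by Caspase-Glo luminescence after 1 h at room temperature. Normalized to DMSO and 10 uM staurosporine; AC50 from Hill fit.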

[11] = Cellular Toxicity (caspase-3) SK-N-SH (AID 661); conditions: SK-N-SH caspase-3 activation, qHTS; series mostly up to 91.7 µM
How it was run: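 Human SK-N-SH neuroblastoma cells, 1500/well, were exposed to compounds for 16 hours at 37 °C. Caspase-Glo 3/7 luminescence was normalized to DMSO (basal) and 10 uM staurosporine (100%), and AC50 came from a Hill fit.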

[12] = Cellular Toxicity (caspase-3) Hek293 (AID 664); conditions: HEK293 caspase-3 activation, DMSO = 0%, 100 µM tamoxifen = 100%; at 92.2 µM (top of the series);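 also: cells exposed to compound for 16 h at 37 °C before readout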
How it was run: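 HEK293 cells in complete medium treated 16 h at 37 °C, then Caspase-Glo 3/7 luminescence read after 20 min at room temperature. Normalized to DMSO and 100 uM tamoxifen; AC50 from Hill fit of concentration-response.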

[13] = MultiTox-Fluor Cytotoxicity Assay - LYMP1-001 - Dead Cells (AID 946); conditions: LYMP1-001 lymphoblastoid cells, dead-cell protease fluorescence; series mostly up to 92.2 µM
How it was run: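 Seed 2500 LYMP1-001 cells/well, incubate 5 hr at 37 C; add compound, 16 hr at 37 C; add MultiTox-Fluor reagent, 60 min RT; read dead-cell fluorescence Ex/Em=485/520. Normalize to DMSO and 15 uM tetraoctylammonium bromide.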

[14] = Cell Viability - LYMP1-002 - Assay at 16 hr (AID 948); conditions: LYMP1-002 lymphoblastoid cell viability; series mostly up to 92.2 µM;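 also: 0% = DMSO alone and full effect = 92 µM tetraoctylammonium bromide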
How it was run: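 In this qHTS, lymphoblastoid LYMP1-002 cells (human) receive compounds for 16 hr at 37 C. Viability is taken from CellTiter-Glo ATP luminescence, and AC50 derives from standard Hill fits.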

[15] = MultiTox-Fluor Cytotoxicity Assay - LYMP1-002 - Live Cells (AID 955); conditions: LYMP1-002 lymphoblastoid live-cell protease fluorescence viability; series mostly up to 46.1 µM; also: % is scaled to controls: 0 for no effect and ±100 for the full control effect
How it was run: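 Human lymphoblastoid LYMP1-002 cells, 2500/well, treated 16 h at 37 C in complete medium. Live-cell protease activity via GF-AFC fluorescence (Ex/Em 405/510) after 60 min reagent incubation; AC50 from Hill fits.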

[16] = MultiTox-Fluor Cytotoxicity Assay - LYMP1-003 - Dead Cells (AID 961); conditions: LYMP1-003 lymphoblastoid cells, dead-cell protease fluorescence; series mostly up to 92.2 µM; also: nearly all actives have a fitted effect of over 70% in size
How it was run: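 LYMP1-003 lymphoblastoid, 2500 cells/well, 5 hr settle then 16 hr cpd at 37 C; MultiTox-Fluor reagent 60 min RT; Ex/Em 485/520 dead-cell signal; norm. DMSO = 0%, 15 uM tetraoctylammonium bromide = 100%; Hill AC50.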

[17] = Cell Viability - LYMP2-016 (AID 984); conditions: LYMP2-016 lymphoblastoid cell viability, qHTS; series mostly up to 92.2 µM; also: % is scaled to controls: 0 for no effect and ±100 for the full control effect; nearly all actives have a fitted effect of over 55% in size
How it was run: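 Concentration-dependent ATP depletion measured in LYMP2-016 lymphoblastoid cells, 24 h, 37 C; luciferase-based luminescent detection; Hill-equation AC50.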

[18] = Cell Viability - LYMP2-026 (AID 989); conditions: LYMP2-026 lymphoblastoid cell viability, qHTS; series mostly up to 92.2 µM; also: % is scaled to controls: 0 for no effect and ±100 for the full control effect; nearly all actives have a fitted effect of over 50% in size
How it was run: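 Human lymphoblastoid LYMP2-026 cells, 2500/well, exposed to compound 24 h at 37 C in complete medium. Viability as intracellular ATP by CellTiter-Glo luminescence; AC50 from Hill fits of qHTS concentration-response.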

[19] = qHTS Assay for Identification of Small Molecule Inducers of Hypoxia Response (AID 2120; active = well fitted curve in the direction sought with a large enough effect in the signal ratio, with a control signal flat, not every such curve was filed as active; the % refers to the signal ratio; also: 0% is about no effect); conditions: hypoxia response reporter cells, beta-lactamase ratio readout; series mostly up to 104 µM
How it was run: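 HRE-bla ME-180 cells in Opti-MEM with 0.5% dialyzed FBS, pre-plated 4-5 h, then compound titration for 17 h at 37 degrees Celsius. CCF4 loaded 2.5 h at room temperature; 460/530 nm ratio gave %Activity and AC50 for induction.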

[20] = target: Peroxisome proliferator-activated receptor alpha (Homo sapiens) (UniProt Q07869); assay: qHTS assay for small molecule agonists of the peroxisome proliferator-activated receptor alpha (PPARalpha) signaling pathway (AID 651778); conditions: PathHunter PPARalpha complementation, chemiluminescence, 6 h; active compounds read high; also: % of control where 0% means no effect
How it was run: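 Enzyme-fragment complementation assay in which ligand-bound PPARalpha translocates and forms an active enzyme that generates chemiluminescence. Cells were plated overnight, exposed to compound for 6 hr at 37 C, and then given detection reagent for 60 min at room temperature.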

Sequence of Peroxisome proliferator-activated receptor alpha (Homo sapiens) (Q07869 whole entry, looked up, the tested form may be a part): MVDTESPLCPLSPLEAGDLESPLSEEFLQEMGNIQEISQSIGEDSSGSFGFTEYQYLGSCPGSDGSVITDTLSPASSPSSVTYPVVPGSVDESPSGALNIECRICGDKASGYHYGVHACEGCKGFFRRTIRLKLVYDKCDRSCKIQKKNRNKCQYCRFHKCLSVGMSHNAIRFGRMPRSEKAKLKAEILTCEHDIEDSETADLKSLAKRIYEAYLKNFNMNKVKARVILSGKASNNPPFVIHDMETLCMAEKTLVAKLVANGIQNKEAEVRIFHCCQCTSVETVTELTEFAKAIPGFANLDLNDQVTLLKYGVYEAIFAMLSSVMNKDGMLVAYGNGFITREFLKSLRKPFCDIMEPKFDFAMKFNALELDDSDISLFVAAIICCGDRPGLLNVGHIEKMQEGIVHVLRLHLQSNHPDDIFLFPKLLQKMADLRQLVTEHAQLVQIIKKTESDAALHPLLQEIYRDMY

FC(Cl)(Cl)Cl
inactive: Potency [1] > 92 µM | Potency [2] > 92 µM | Potency [3] > 92 µM | Potency [4] > 92 µM | Potency [5] > 92 µM | Potency [6] | outcome [7] | outcome [8] | outcome [9] | outcome [10] | Potency [11] | caspase-3 activation [12] -1.27% | outcome [13] | outcome [14] | outcome [15] | Potency [16] | Potency [17] | Potency [18] | Potency [19] | max response [20] -4.74%

O=[N+]([O-])c1cc(Cl)c(Cl)cc1Cl
inactive: Potency [1] > 92 µM | Potency [2] > 92 µM | Potency [3] > 92 µM | Potency [4] > 92 µM | Potency [5] > 92 µM | Potency [6] | outcome [7] | outcome [8] | outcome [9] | outcome [10] | Potency [11] | caspase-3 activation [12] -4.07% | outcome [13] | outcome [14] | outcome [15] | Potency [16] | Potency [17] | Potency [18] | Potency [19] | max response [20] -8.71%

Cc1ccc(N)cc1C
inactive: Potency [1] > 92 µM | Potency [2] > 92 µM | Potency [3] > 92 µM | Potency [4] > 92 µM | Potency [5] > 92 µM | Potency [6] | outcome [7] | outcome [8] | outcome [9] | outcome [10] | Potency [11] | caspase-3 activation [12] 0.308% | outcome [13] | outcome [14] | outcome [15] | Potency [16] | Potency [17] | Potency [18] | Potency [19] | max response [20] -0.229%

O=[N+]([O-])c1ccc(Cl)c(Cl)c1Cl
inactive: Potency [1] > 92 µM | Potency [2] > 92 µM | Potency [3] > 92 µM | Potency [4] > 92 µM | Potency [5] > 92 µM | Potency [6] | outcome [7] | outcome [8] | outcome [9] | outcome [10] | Potency [11] | caspase-3 activation [12] -0.669% | outcome [13] | outcome [14] | outcome [15] | Potency [16] | Potency [17] | Potency [18] | Potency [19] | max response [20] 10.7%

Nc1ccc(Cc2ccc(N)cc2)cc1
inactive: Potency [1] > 92 µM | Potency [2] > 92 µM | Potency [3] > 92 µM | Potency [4] > 92 µM | Potency [5] > 92 µM | Potency [6] | outcome [7] | outcome [8] | outcome [9] | outcome [10] | Potency [11] | caspase-3 activation [12] 0.697% | outcome [13] | outcome [14] | outcome [15] | Potency [16] | Potency [17] | Potency [18] | Potency [19] | max response [20] -4.91% and -1.61%

ClC(Cl)C(Cl)Cl
inactive: Potency [1] > 92 µM | Potency [2] > 92 µM | Potency [3] > 92 µM | Potency [4] > 92 µM | Potency [5] > 92 µM | Potency [6] | outcome [7] | outcome [8] | outcome [9] | outcome [10] | Potency [11] | caspase-3 activation [12] -0.455% | outcome [13] | outcome [14] | outcome [15] | Potency [16] | Potency [17] | Potency [18] | Potency [19] | max response [20] -3.31%
